Where “and” joins values, the source holds several entries; their conditions need not be identical. Equal entries are not always repeated. About 79,000 compounds went through this panel and 15% of them were active in at least one assay; those are over-represented in the sample as a whole. A number with no mark means an inactive call. Calls of active or inactive are those of the source. No stated cut-off is given here; in the data, active means growth inhibition above about 70%; inactive means the rest.

The values that follow come from PubChem BioAssay (NCI).

Assay [1] can be described thus: NCI Yeast Anticancer Drug Screen. Data for the rad50 strain (AID 155).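 Further: 0% = growth of vehicle-only cultures of the same strain.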 Particulars: S. cerevisiae rad50 strain growth inhibition, hits give high values; at 50.0 µM unless noted. In short, it runs like this: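 Yeast carrying a defined DNA repair defect were exposed to test compounds, and growth was compared with vehicle-treated controls to give percent inhibition.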

A short description of assay [2]: NCI Yeast Anticancer Drug Screen. Data for the mec2-1 strain (AID 157). The following applies: S. cerevisiae mec2-1 strain, hits give high values; at 50.0 µM unless noted. In short, it runs like this: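 Yeast mec2-1 mutant treated with compound. Readout: growth inhibition vs vehicle controls.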
The nature of assay [3]: NCI Yeast Anticancer Drug Screen. Data for the sgs1 mgt1 strain (AID 161).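 Further: 0% = growth of cultures given vehicle only.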 The following applies: S. cerevisiae sgs1 mgt1 strain, hits give high values; at 50.0 µM unless noted. The essentials: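 Test agents were incubated with a DNA-repair-mutant yeast strain. Growth was then read and compared against vehicle-treated controls.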
Assay [4] can be described thus: NCI Yeast Anticancer Drug Screen. Data for the cln2 rad14 strain (AID 165).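 Further: 0% = growth equal to vehicle treated cultures.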 Particulars: S. cerevisiae cln2 rad14 strain, hits give high values; at 50.0 µM unless noted. In short, it runs like this: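 cln2 rad14 yeast strain; compound exposure; growth inhibition read vs vehicle controls.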
The nature of assay [5]: NCI Yeast Anticancer Drug Screen. Data for the bub3 strain (AID 167). The following applies: S. cerevisiae bub3 mutant strain, hits give high values; at 50.0 µM unless noted. In short, it runs like this: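 Compounds were applied to a genetically altered yeast strain carrying a cell-cycle control defect. Growth inhibition was scored against vehicle-treated controls.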
The nature of assay [6]: NCI Yeast Anticancer Drug Screen. Data for the mlh1 rad18 strain (AID 175). The following applies: S. cerevisiae mlh1 rad18 strain growth inhibition, hits give high values; at 50.0 µM unless noted. In short, it runs like this: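 Yeast w/ defined DNA-repair lesions; compound exposure; growth vs vehicle controls → % inhibition.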

For `NNC(=S)N/N=C/c1ccc([N+](=O)[O-])s1`, the growth inhibition is 9.2% in assay [1]; -2.4% in assay [2]; 24.1% in assay [3]; -47.4% in assay [4]; -19.8% in assay [5]; 6.35% in assay [6].
Turning to `O=[N+]([O-])c1cccc(Br)c1`, the growth inhibition in assay [1] was 25.9%; in assay [2] it was 22.8%; in assay [3], -10.7%; in assay [4] it was -52.6%; in assay [5] it was 3.45%; in assay [6], 5.75%.
`c1ccc(CN2CCOC2)cc1`: the growth inhibition in assay [1] was 15.6%; in assay [2] it was 5.85%; in assay [3] it was -13.1%; in assay [4], 11%; in assay [5], -2.2%; in assay [6], -35.6%.
Take `N#CC(C(=O)CCC(=O)C(C#N)c1ccccc1)c1ccccc1` (stereo unspecified): the growth inhibition in assay [1] is -26.4%; in assay [2], -14.8%; in assay [3], 1.2%; in assay [4], 5.9%; in assay [5] it was 6.45%; in assay [6], -6.4%.
As for `O=c1ccc2ccc3[nH]onc3c2c1`, the growth inhibition is 10.2% in assay [1]; -12.6% in assay [2]; -5.85% in assay [3]; -48.8% in assay [4]; -26.4% in assay [5]; -2.2% in assay [6].
Turning to `O=[N+]([O-])c1ccc(/C=N/Nc2nnc3c4ccccc4c4ncccc4c3n2)o1`, the growth inhibition was -20.8% in assay [1]; -14.6% in assay [2]; -23.6% in assay [3]; -29.8% in assay [4]; -33.8% in assay [5]; 16.9% in assay [6].
For the compound `Cc1c(Cl)cccc1C(=O)O`, the growth inhibition is -3.15% in assay [1]; 10.7% in assay [2]; 3.65% in assay [3]; -3.15% in assay [4]; -10% in assay [5]; 27.6% in assay [6].
Regarding `C=CC(=O)OCCN(CCCC)CCCC`, the growth inhibition is -12.9% in assay [1]; -0.2% in assay [2]; -10.9% in assay [3]; -10.8% in assay [4]; 6.75% in assay [5]; 21.5% in assay [6].
On to `CC[N+]1(CC)CC[N+]2(CC1)CC[N+]1(CC[N+](CC)(CC)CC1)CC2`, for which the growth inhibition in assay [1] is -16.9%; in assay [2], -3.4%; in assay [3], 12.1%; in assay [4], -26.6%; in assay [5], 1.7%; in assay [6] it was 2.7%.
With `CC(=O)N1C(=O)CC23c4cccc([N+](=O)[O-])c4C(=O)N2CCCN13` (stereo unspecified), the growth inhibition in assay [1] is 8.8%; in assay [2], 0.35%; in assay [3], 0.9%; in assay [4], 10.6%; in assay [5], -21.8%; in assay [6], 17.4%.
On to `COc1cc(CCCC(C(=O)O)C(=O)O)cc(OC)c1OC`, for which the growth inhibition in assay [1] was 14.2%; in assay [2], -13.3%; in assay [3] it was -11.9%; in assay [4], 15.8%; in assay [5] it was -0.9%; in assay [6] it was 11.7%.
As for `CCOC(=O)c1c(-c2ccc([N+](=O)[O-])cc2)cn(-c2ccc(OC)cc2)c1C`, the growth inhibition in assay [1] was 13.2%; in assay [2], 7.1%; in assay [3] it was 12.4%; in assay [4], 4.35%; in assay [5], -0.65%; in assay [6], 1%.
`CC1=C(C(=O)CC(=O)C(=O)Nc2ccc(Cl)cc2C)Sc2ccccc2N1`: the growth inhibition in assay [1] was -4.7%; in assay [2], 3.25%; in assay [3], -26.6%; in assay [4], 9.35%; in assay [5], 6.7%; in assay [6] it was -22.6%.
With `O=C1CCCNC(=O)N1`, the growth inhibition in assay [1] was -11.2%; in assay [2], 20.1%; in assay [3] it was -19.3%; in assay [4] it was 4.35%; in assay [5], 1.95%; in assay [6], -5.3%.
In the case of `CC(=O)CC(C)(C)c1cc(-c2ccccc2)on1`, the growth inhibition is 20.8% in assay [1]; 5.4% in assay [2]; -6.25% in assay [3]; -61.6% in assay [4]; 19.4% in assay [5]; 12.8% in assay [6].
With `O=C1CCCCCCCCCCCCCCCCC1`, the growth inhibition in assay [1] was -13.3%; in assay [2] it was -5.85%; in assay [3] it was -11.3%; in assay [4], -7.25%; in assay [5], -2.15%; in assay [6], -13.9%.
For the compound `C/C(=N\Nc1nc2ccccc2s1)c1ccc2c(c1)Sc1ccccc1O2`, the growth inhibition in assay [1] is 42.9%; in assay [2], 7.7%; in assay [3], 11.9%; in assay [4], 21.8%; in assay [5] it was -1.8%; in assay [6], 15.9%.
Take `O=c1cnn2c(n1)OC1C(O)C(CO)OC12` (stereo unspecified): the growth inhibition was 3.55% in assay [1]; -2.5% in assay [2]; 9.6% in assay [3]; -21.7% in assay [4]; -11.7% in assay [5]; 22% in assay [6].
On to `O=C1C=C(Nc2ccccc2)C(=O)C=C1Nc1ccccc1`, for which the growth inhibition was -2.3% in assay [1]; 1.65% in assay [2]; 10% in assay [3]; -42.2% in assay [4]; 4.15% in assay [5]; -6% in assay [6].
Take `CC(=O)N1C=CC(=Cc2ccccc2)C=C1`: the growth inhibition in assay [1] is -0.15%; in assay [2] it was 5.55%; in assay [3], -30.6%; in assay [4], -1.25%; in assay [5] it was 12.8%; in assay [6], 3.95%.
As to `CCCCOP(=O)(Nc1ccc([N+](=O)[O-])cc1)OCCCC`, the growth inhibition is 94.1% (active) in assay [1]; 86.3% (active) in assay [2]; 91.1% (active) in assay [3]; 74% (active) in assay [4]; 77.2% (active) in assay [5]; 87.5% (active) in assay [6].
As to `COc1ccc(C2=N/C(=C\c3ccccc3)C(=O)O2)cc1`, the growth inhibition in assay [1] is -4.05%; in assay [2], 8.6%; in assay [3], 28.4%; in assay [4], -22.4%; in assay [5], -4%; in assay [6] it was -0.9%.
`CN(c1ccccc1)c1c(Cl)c(=O)oc2c1ccc1nc(-c3ccccc3)sc12`: the growth inhibition in assay [1] is 44.6%; in assay [2], 24.8%; in assay [3], 35.7%; in assay [4] it was 43.5%; in assay [5] it was -4.3%; in assay [6], 32.9%.
For the compound `OCCc1ccc2ccccc2n1`, the growth inhibition in assay [1] is 6.05%; in assay [2], 14.2%; in assay [3], 10.7%; in assay [4], 6.2%; in assay [5], -0.8%; in assay [6], 3.5%.
Regarding `CCSc1nnc(Sc2c3ccccc3nc3ccccc23)s1`, the growth inhibition in assay [1] is 26.9%; in assay [2] it was 3.15%; in assay [3], -13.1%; in assay [4] it was 11.4%; in assay [5] it was 16.8%; in assay [6], 76% (active).
For `Cc1ccc(S(=O)(=O)NNC(=O)CCn2[nH]c(=O)c(Cl)c(Cl)c2=O)cc1`, the growth inhibition is -16.9% in assay [1]; -9.65% in assay [2]; -8.1% in assay [3]; -38.1% in assay [4]; -0.3% in assay [5]; -12.1% in assay [6].
With `CCC(=O)Oc1ccc(C(=O)c2ccc(OC(=O)CC)cc2)cc1`, the growth inhibition in assay [1] was 5.05%; in assay [2], -24.9%; in assay [3], 13.8%; in assay [4], 11.4%; in assay [5], 8.05%; in assay [6], 4.1%.
For `O=C(O)c1ccccc1C(=O)Nc1ccc(S(=O)(=O)Nc2nccs2)cc1`, the growth inhibition in assay [1] is -22.6% and -6.05%; in assay [2], -15.9% and 9.8%; in assay [3], -17.1% and 19.8%; in assay [4], -4.7% and -20%; in assay [5] it was -2.35% and -4.15%; in assay [6] it was -18.5% and 25.6%.
For the compound `O=C1/C(=C/c2cccc(Cl)c2)CCCc2ccccc21`, the growth inhibition in assay [1] is 21.9%; in assay [2], 13.8%; in assay [3], 33.2%; in assay [4], 11.3%; in assay [5], 62.5%; in assay [6], 44.4%.
As to `CCOc1cccc(OCC)c1`, the growth inhibition is 23.1% in assay [1]; 27.1% in assay [2]; -7.4% in assay [3]; -2.05% in assay [4]; 1.4% in assay [5]; 13.9% in assay [6].
As for `O=CNCC(=O)O`, the growth inhibition in assay [1] is 15.6%; in assay [2], -3.75%; in assay [3], -15.5%; in assay [4], -0.7%; in assay [5], -2.55%; in assay [6], 7.9%.
As for `O=c1oc(-c2ccc([N+](=O)[O-])cc2Cl)nc2ccccc12`, the growth inhibition in assay [1] is 13.2%; in assay [2] it was 23.4%; in assay [3] it was 31.1%; in assay [4] it was 2%; in assay [5], 38.6%; in assay [6], 29.9%.
Take `CCC(=O)c1cccc2cccc(C(c3ccccc3)c3ccccc3)c12`: the growth inhibition is 1.85% in assay [1]; 14.4% in assay [2]; 6.35% in assay [3]; -7.05% in assay [4]; 8.7% in assay [5]; -19.6% in assay [6].
In the case of `COC1/C=C/OC2(C)Oc3c(C)c(O)c4c(O)c(c(C5SCCS5)c(O)c4c3C2=O)NC(=O)C(C)=C/C=C\C(C)C(O)C(C)C2OC(C)(C)OC(C1C)C2C` (stereo unspecified), the growth inhibition was 2.15% in assay [1]; 33% in assay [2]; 22.8% in assay [3]; 15.6% in assay [4]; 14.4% in assay [5]; 38% in assay [6].
As for `COc1cc2c(cc1OCc1ccccc1)C(Cc1cc(Br)sc1Br)=NCC2`, the growth inhibition is 57.8% in assay [1]; 58.5% in assay [2]; 54% in assay [3]; 50.3% in assay [4]; 70.5% (active) in assay [5]; 43.4% in assay [6].
As for `NNC(=O)c1nc2ccccc2s1`, the growth inhibition in assay [1] is 18.1%; in assay [2] it was 4.75%; in assay [3] it was -8.3%; in assay [4], 5.95%; in assay [5], 8.95%; in assay [6], 20.6%.
